# Laboratory results taken from PubChem BioAssay (Tox21).
# Records with an inconclusive call do not appear. Where a call stands in place of a potency, no number is given. Activity calls are given as the source filed them. The call rests on the fitted dose curve; in most records, active means well fitted activation curve with a large enough effect in the repeat runs; inconclusive means weak or mixed curves; inactive means flat fitted curve, though single readings scatter.
# Test: Caspase-3/7 induction in HepG2 cells by small molecules, qHTS assay (AID 1346978); further: nearly all actives have a fitted effect of over 15% in size
# Settings: HepG2 caspase-3/7 activation, Caspase-Glo luminescence, 17 h; series mostly up to 92.4 µM
# Description: National Center for Advancing Translational Sciences [NCATS] NIH Chemical Genomics Center [NCGC] U.S. Environmental Protection Agency [EPA] National Institutes of Environmental Health Sciences [NIEHS] National Toxicology Program [NTP] Assay overview: Apoptosis is a process of programmed cell death and plays a central role in the development of multicellular organisms. It is a highly regulated process and induces cell death by activating caspases, which are the members of cysteine aspartic acid-specific protease (caspase) family. Caspases involved in apoptosis are classified by their mechanism of action as initiator caspases (caspase-2, -8, -9 and -10) and executioner caspases (caspase-3, -6, and -7). Inhibition of apoptosis results in number of cancers, autoimmune diseases, inflammatory diseases and viral infection. To identify small molecule compounds that induce apoptosis, a homogeneous, luminescent Caspase-Glo 3/7 assay was used. Wild type HepG2 cells were used to screen Tox21 libraries for identifying caspase-3/7 activity inducers.
# Assay Protocol Summary: HepG2 cells were dispensed at 2,000 per well in 5uL of culture medium into white solid bottom 1536-well plates (Corning Life Sciences, Corning, NY) using a Multidrop Combi (Thermo Scientific, Waltham, MA) dispenser. The assay plates were incubated at 37 C and 5% CO2 for 5hr, and then 23nL of compounds dissolved in DMSO and positive control were transferred using a Pintool station (Wako, San Diego, CA). The assay plates were incubated at 37C and 5% CO2 for 17hr. For caspase-3/7 activity read, 4uL of Caspase-Glo 3/7 reagent (Promega Corporation, Madison, WI) was added to each well of the assay plates using Flying Reagent Dispenser (FRD, Aurora Discovery, San Diego, CA) and incubated the assay plates at room temperature for 30min. The luminescence signal was quantified using a ViewLux plate reader (Perkin Elmer, Shelton, CT).
# Potency means the concentration at half of the fitted maximal effect.
row,SMILES,Potency
1,O=C(O)COCC(=O)O,inactive
2,CC(C)(C)N,inactive
3,CCCCCC1CCC(=O)O1 (stereo not given),inactive
4,CCC(=O)O[C@]1(C(=O)COC)[C@@H](C)C[C@H]2[C@@H]3CCC4=CC(=O)C=C[C@]4(C)C3(F)[C@@H](O)C[C@@]21C (stereo not given in full),inactive
5,CCC(C(=O)O)c1ccc(N2Cc3ccccc3C2=O)cc1 (stereo not given),inactive
6,CC(=O)Nc1ccccc1O,inactive
7,Sc1nc(S)nc(S)n1,inactive
8,Clc1cccc(C(c2ccc3nc[nH]c3c2)n2ccnc2)c1 (stereo not given),inactive
9,CCC(CC)C(=O)O,inactive
10,O=S(=O)(O)c1cc(Cl)c(Cl)cc1Cl,inactive
11,C[C@@H](O)[C@H]1C(=O)N2C(C(=O)O)=C(S[C@@H]3CN[C@H](CNS(N)(=O)=O)C3)[C@H](C)[C@H]12,inactive
12,SCCOCCOCCS,inactive
13,CCOc1ccc(NC(C)=O)cc1N,inactive
14,Cc1cccc(C)c1NC(=O)CN1CCCC1,inactive
15,O=C(NC1CCN(CCc2c[nH]c3ccccc23)CC1)c1ccccc1,inactive
16,CCCCCCCCC(=O)OCC(C)OC(=O)CCCCCCCC (stereo not given),inactive
17,C=CC(O)CCCCC (stereo not given),inactive
18,CCCC(=O)OCCC(C)C,inactive
19,CC(CC(C#N)(c1ccccc1)C(C)C)N(C)C (stereo not given),inactive
20,Cc1ccc2ccccc2c1[N+](=O)[O-],inactive

row,SMILES,Potency
1,CCc1cnc(C(=O)O)c(C(=O)O)c1,inactive
2,CCOC(C)OCC,inactive
3,CC1(C)C(=O)NC(=O)N1CO,inactive
4,CC(C)NC(=O)c1ccccc1N,inactive
5,CCCCCCOC(=O)c1ccccc1,inactive
6,CC(C)C[C@H](NC(=O)[C@H](Cc1ccccc1)NC(=O)c1cnccn1)B(O)O,211 nM (active)
7,CCCCCCCCCCCCSCCOCCO,inactive
8,COc1cc(CNC(=O)CCCC/C=C/C(C)C)ccc1O,inactive
9,CCCCCCCCCCCCCCCCC(=O)O,inactive
10,CCC(C)CCCC(C)(C)O (stereo not given),inactive
11,OCCOc1cccc(OCCO)c1,inactive
12,CC(CN=Cc1ccccc1O)N=Cc1ccccc1O (stereo not given),inactive
13,CCCCOc1ccc(N)cc1,inactive
14,O=c1[nH]nc(-c2ccc([N+](=O)[O-])o2)o1,inactive
15,CC(COc1ccccc1)NC(C)C(O)c1ccc(O)cc1 (stereo not given),inactive
16,COc1ccc(/C=C/S(=O)(=O)NC(=O)c2ccc(C)cc2Cl)cc1,inactive
17,O=C(OCCN1CCOCC1)c1cccnc1Nc1cccc(C(F)(F)F)c1,inactive
18,Cc1nc2sccn2c(=O)c1CCN1CCC(=C(c2ccc(F)cc2)c2ccc(F)cc2)CC1,inactive
19,Cc1ccc(S(=O)(=O)NC(=O)NC2CCCC2)cc1,inactive
20,Cc1c(-c2cccnc2)c2ccccc2n1CCCCC(=O)O,inactive
